These results are taken from ChEMBL document CHEMBL2218924, “A broad activity screen in support of a chemogenomic map for kinase signalling research and drug discovery” (Biochem J, 2013).

Experiment [1] addresses Mitogen-activated protein kinase 11 (Homo sapiens) (UniProt Q15759). The note with it: at 1 µM.
For experiment [2] the target is unchanged. The note with it: at 10 µM.
Experiment [3] deals with T1, Mitogen-activated protein kinase 13 (Homo sapiens) (UniProt O15264).
T1 sequence (whole entry): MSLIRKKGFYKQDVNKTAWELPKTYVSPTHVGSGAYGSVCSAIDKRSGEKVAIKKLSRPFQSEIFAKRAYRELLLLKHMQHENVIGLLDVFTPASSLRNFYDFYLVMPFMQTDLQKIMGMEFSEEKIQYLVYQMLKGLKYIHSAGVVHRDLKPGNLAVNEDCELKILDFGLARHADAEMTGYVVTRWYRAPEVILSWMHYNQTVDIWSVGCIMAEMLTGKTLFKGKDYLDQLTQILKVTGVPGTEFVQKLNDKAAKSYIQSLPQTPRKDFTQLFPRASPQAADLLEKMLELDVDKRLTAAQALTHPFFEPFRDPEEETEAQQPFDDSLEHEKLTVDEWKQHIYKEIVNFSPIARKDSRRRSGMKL
The note with it: at 1 µM.

The target in experiment [4] is T1, Mitogen-activated protein kinase 13 (Homo sapiens). The note with it: at 10 µM.
Experiment [5] deals with T2, Serine/threonine-protein kinase Sgk1 (Homo sapiens) (UniProt O00141).
T2 sequence (whole entry): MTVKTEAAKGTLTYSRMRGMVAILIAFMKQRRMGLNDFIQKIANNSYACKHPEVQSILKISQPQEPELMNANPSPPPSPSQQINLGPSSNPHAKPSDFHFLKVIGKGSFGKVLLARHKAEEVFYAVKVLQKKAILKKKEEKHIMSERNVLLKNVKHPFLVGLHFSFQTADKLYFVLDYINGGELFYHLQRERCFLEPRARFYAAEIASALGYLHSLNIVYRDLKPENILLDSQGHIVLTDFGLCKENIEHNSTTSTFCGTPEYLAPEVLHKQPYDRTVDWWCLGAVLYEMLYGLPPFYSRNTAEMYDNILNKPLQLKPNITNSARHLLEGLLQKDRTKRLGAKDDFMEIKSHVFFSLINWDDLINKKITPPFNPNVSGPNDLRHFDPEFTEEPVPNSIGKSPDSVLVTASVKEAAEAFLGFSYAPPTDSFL
The following applies: at 1 µM.

The target of experiment [6] is T2, Serine/threonine-protein kinase Sgk1 (Homo sapiens). The following applies: at 10 µM.
For experiment [7], the target named is T3, Serine/threonine-protein kinase Sgk2 (Homo sapiens) (UniProt Q9HBY8).
T3 sequence (whole entry): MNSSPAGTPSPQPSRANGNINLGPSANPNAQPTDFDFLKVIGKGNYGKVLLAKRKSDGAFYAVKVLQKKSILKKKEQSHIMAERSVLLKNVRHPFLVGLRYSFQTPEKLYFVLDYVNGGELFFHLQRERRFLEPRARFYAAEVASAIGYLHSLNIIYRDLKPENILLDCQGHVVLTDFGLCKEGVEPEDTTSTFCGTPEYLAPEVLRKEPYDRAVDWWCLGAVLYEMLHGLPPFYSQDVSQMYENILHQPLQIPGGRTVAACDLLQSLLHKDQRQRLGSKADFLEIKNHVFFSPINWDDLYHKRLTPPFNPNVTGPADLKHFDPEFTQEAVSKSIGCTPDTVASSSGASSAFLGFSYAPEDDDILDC
The note with it: at 1 µM.

The target of experiment [8] is T3, Serine/threonine-protein kinase Sgk2 (Homo sapiens). The following applies: at 10 µM.
The target in experiment [9] is T4, Serine/threonine-protein kinase Sgk3 (Homo sapiens) (UniProt Q96BR1).
T4 sequence (whole entry): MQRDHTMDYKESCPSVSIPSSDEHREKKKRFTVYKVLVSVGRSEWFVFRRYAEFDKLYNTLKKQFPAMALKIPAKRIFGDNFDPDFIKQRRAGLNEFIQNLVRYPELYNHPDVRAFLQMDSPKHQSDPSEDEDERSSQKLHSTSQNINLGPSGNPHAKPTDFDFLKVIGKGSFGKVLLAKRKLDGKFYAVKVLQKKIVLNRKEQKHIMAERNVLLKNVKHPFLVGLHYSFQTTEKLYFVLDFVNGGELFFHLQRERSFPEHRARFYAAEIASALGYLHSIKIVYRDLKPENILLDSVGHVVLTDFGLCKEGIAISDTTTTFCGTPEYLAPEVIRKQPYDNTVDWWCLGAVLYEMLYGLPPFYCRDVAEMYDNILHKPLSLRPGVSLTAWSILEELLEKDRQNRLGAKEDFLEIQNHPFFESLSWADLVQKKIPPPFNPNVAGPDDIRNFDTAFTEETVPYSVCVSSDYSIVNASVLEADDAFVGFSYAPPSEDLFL
The following applies: at 10 µM.

Experiment [10] concerns the target Serine/threonine-protein kinase SIK1 (Homo sapiens) (UniProt P57059). The following applies: at 1 µM.
Experiment [11] shares this target. The following applies: at 10 µM.
The target in experiment [12] is SRSF protein kinase 1 (Homo sapiens) (UniProt Q96SB4). The following applies: at 1 µM.
Sequence of SRSF protein kinase 1 (Homo sapiens) (Q96SB4 whole entry): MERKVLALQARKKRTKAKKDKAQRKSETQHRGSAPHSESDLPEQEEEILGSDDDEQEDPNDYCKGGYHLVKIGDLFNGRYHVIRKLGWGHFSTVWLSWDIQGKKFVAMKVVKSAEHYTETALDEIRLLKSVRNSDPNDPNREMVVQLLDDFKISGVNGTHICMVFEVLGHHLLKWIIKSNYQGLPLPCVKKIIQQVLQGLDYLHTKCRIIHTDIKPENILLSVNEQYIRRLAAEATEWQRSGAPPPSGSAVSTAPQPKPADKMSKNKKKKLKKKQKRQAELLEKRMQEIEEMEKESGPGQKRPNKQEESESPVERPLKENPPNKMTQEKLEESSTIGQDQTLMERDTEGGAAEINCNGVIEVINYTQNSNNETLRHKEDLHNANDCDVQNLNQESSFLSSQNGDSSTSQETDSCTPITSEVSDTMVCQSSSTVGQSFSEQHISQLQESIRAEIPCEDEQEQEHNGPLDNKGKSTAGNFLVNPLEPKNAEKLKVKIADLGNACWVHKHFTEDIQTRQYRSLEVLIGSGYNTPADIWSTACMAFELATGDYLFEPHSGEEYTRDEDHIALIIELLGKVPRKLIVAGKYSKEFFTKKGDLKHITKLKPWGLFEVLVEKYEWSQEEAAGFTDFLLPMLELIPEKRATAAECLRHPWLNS
For experiment [13] the target is unchanged. The following applies: at 10 µM.
For experiment [14], the target named is SRSF protein kinase 2 (Homo sapiens) (UniProt P78362). The note with it: at 1 µM.
Sequence of SRSF protein kinase 2 (Homo sapiens) (P78362 whole entry, looked up): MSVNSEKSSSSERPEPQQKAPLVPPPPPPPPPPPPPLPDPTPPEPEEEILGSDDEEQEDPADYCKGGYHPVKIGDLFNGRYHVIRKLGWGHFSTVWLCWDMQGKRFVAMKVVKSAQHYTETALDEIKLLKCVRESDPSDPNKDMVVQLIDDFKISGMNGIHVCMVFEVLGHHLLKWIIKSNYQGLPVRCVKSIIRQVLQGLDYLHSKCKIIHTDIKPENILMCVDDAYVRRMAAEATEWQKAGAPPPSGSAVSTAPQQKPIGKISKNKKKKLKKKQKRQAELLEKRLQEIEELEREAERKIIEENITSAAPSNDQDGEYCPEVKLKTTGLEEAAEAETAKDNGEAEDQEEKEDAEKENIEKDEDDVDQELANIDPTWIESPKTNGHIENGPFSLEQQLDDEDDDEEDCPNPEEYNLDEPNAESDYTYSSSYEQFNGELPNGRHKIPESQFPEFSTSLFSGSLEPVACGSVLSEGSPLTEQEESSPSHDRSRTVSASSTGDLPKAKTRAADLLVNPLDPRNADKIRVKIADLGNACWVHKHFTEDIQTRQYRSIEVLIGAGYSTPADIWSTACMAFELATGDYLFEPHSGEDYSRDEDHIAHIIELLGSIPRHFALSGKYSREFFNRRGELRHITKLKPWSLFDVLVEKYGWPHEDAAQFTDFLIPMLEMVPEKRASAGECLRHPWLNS
The target is the same in experiment [15]. The note with it: at 10 µM.
The target of experiment [16] is Serine/threonine-protein kinase 33 (Homo sapiens) (UniProt Q9BYT3). The note with it: at 1 µM.
Sequence of Serine/threonine-protein kinase 33 (Homo sapiens) (Q9BYT3 whole entry, looked up): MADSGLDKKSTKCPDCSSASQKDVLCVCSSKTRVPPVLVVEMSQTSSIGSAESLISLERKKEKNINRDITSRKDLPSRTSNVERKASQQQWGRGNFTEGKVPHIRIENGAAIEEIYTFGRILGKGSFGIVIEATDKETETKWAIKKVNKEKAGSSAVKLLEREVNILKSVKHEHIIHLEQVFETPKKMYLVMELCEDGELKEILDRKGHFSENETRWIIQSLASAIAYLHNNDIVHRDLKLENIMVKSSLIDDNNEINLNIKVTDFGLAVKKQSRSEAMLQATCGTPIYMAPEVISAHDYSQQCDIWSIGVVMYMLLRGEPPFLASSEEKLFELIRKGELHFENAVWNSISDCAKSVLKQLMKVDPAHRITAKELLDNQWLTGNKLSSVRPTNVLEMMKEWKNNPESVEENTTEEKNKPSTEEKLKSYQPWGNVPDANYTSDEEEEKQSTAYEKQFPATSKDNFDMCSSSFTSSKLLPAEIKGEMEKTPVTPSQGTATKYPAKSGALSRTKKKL
Experiment [17] has the same target. The following applies: at 10 µM.
For experiment [18], the target named is Serine/threonine-protein kinase PLK2 (Homo sapiens) (UniProt Q9NYY3). The following applies: at 1 µM.
Sequence of Serine/threonine-protein kinase PLK2 (Homo sapiens) (Q9NYY3 whole entry, looked up): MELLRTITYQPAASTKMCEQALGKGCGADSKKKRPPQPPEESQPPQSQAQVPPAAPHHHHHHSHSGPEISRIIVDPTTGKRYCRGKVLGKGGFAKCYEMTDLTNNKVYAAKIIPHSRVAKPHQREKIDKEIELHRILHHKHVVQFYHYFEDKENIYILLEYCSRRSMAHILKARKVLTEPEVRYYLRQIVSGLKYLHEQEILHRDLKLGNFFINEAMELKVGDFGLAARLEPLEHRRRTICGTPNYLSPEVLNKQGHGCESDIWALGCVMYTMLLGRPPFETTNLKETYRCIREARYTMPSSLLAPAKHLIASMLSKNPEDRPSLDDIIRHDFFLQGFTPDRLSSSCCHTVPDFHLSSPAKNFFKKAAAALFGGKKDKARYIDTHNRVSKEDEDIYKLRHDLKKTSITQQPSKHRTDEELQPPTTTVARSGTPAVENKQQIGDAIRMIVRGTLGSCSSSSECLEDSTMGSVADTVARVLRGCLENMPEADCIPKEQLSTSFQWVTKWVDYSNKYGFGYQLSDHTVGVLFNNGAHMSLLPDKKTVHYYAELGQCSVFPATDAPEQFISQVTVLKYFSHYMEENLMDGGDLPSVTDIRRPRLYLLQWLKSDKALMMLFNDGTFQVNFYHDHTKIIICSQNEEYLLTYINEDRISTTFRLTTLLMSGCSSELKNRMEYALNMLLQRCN
For experiment [19] the target is unchanged. The note with it: at 10 µM.
Experiment [20] deals with Tyrosine-protein kinase SYK (Homo sapiens) (UniProt P43405). The following applies: at 1 µM.

Sequence of Mitogen-activated protein kinase 11 (Homo sapiens) (Q15759 whole entry): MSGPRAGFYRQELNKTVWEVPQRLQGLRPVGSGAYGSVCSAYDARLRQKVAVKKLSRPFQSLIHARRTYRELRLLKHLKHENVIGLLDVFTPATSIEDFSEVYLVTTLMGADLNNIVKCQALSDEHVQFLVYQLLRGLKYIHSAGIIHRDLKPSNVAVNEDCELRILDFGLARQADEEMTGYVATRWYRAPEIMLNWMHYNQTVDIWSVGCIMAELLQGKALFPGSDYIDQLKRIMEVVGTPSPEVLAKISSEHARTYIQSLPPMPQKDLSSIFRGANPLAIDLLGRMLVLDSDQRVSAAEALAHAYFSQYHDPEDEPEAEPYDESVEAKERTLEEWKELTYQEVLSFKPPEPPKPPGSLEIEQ
Sequence of Serine/threonine-protein kinase SIK1 (Homo sapiens) (P57059 whole entry): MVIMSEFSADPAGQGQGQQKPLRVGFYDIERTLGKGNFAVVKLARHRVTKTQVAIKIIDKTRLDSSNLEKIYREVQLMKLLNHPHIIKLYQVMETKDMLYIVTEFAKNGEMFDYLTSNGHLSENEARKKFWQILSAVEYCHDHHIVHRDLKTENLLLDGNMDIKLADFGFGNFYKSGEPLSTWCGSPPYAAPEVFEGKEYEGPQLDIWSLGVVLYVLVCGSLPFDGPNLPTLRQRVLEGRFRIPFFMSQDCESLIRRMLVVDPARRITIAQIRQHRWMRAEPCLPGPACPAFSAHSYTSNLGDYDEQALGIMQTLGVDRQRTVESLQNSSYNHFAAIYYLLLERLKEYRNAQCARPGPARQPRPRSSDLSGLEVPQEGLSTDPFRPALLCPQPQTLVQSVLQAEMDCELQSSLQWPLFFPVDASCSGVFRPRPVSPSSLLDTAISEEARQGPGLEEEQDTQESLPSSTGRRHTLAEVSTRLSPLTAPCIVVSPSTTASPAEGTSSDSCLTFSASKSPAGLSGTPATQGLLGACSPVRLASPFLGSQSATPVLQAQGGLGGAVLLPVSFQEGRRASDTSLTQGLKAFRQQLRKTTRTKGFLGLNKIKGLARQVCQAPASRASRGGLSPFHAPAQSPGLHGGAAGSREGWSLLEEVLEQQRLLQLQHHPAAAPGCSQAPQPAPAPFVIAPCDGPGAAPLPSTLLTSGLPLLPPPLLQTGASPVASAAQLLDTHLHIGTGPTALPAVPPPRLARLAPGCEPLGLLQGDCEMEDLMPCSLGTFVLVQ

For the molecule `COc1cc2ncnc(Nc3ccc(O)c(Br)c3)c2cc1OC`, the residual activity in [1] was found to be 93%; in experiment [2], 58%; in experiment [3], 111%; in experiment [4] it was 83%; in experiment [5], 71%; in experiment [6], 87%. In addition, the residual activity was 62% in experiment [7]; 48% in experiment [8]; 86% in [9]; 90% in experiment [10]; 22% in experiment [11]; 103% in [12]. For the same molecule, the residual activity in experiment [13] stood at 100%; in experiment [14] it was 93%; in [15], 88%; in experiment [16] it was 76%; in experiment [17], 45%; in experiment [18], 93%. For the same molecule, the residual activity was 85% in experiment [19] and 99% in experiment [20].
Consider `Ic1cccc(CSc2nnc(-c3ccncc3)o2)c1`, for which the residual activity in [1] is 102%; in experiment [2] it was 92%; in [3] it was 104%; in experiment [4] it was 94%; in experiment [5] it was 71%; in experiment [6] it was 64%. Also, the residual activity in experiment [7] was 84%; in experiment [8], 78%; in experiment [9] it was 81%; in experiment [10] it was 92%; in experiment [11], 100%; in [12], 97%. Also, the residual activity in experiment [13] was determined as 102%; in experiment [14], 88%; in [15] it was 79%; in experiment [16], 86%; in experiment [17] it was 80%; in experiment [18], 97%. For the same molecule, the figures for the residual activity in experiment [19] and in experiment [20] were 97% and 98%, respectively.
On to `CNc1cc2c(Nc3cccc(Br)c3)ncnc2cn1`, for which the residual activity was 98% in experiment [1]; 93% in experiment [2]; 110% in experiment [3]; 95% in experiment [4]; 81% in [5]; 75% in experiment [6]. Also, the residual activity in experiment [7] came out at 111%; in experiment [8], 79%; in experiment [9], 96%; in experiment [10], 43%; in experiment [11], 57%; in experiment [12], 93%. The residual activity in experiment [13] is 97%; in experiment [14] it was 98%; in experiment [15], 92%; in experiment [16], 96%; in [17], 93%; in [18], 106%. Besides, the residual activity in experiment [19] was determined as 89%; in experiment [20] it was 117%.
For the molecule `CCN(CC)CCCCN1c2ccccc2Oc2ccc(Cl)cc21`, the residual activity in experiment [1] stood at 106%; in experiment [2], 101%; in [3], 111%; in experiment [4], 99%; in experiment [5] it was 135%; in experiment [6], 80%. For the same molecule, the residual activity in experiment [7] came to 104%; in [8], 102%; in experiment [9], 105%; in experiment [10] it was 114%; in experiment [11], 59%; in [12] it was 101%. The residual activity was 117% in experiment [13]; 104% in [14]; 82% in experiment [15]; 107% in experiment [16]; 109% in experiment [17]; 109% in experiment [18]. Further, the residual activity worked out at 104% in experiment [19] and 137% in [20].
`c1ccc2c(-c3ccncc3)c[nH]c2c1`: the residual activity came to 96% in experiment [1]; 98% in [2]; 103% in experiment [3]; 93% in experiment [4]; 102% in experiment [5]; 45% in experiment [6]. For the same molecule, the residual activity in [7] was determined as 92%; in experiment [8], 24%; in [9], 54%; in experiment [10], 79%; in [11], 85%; in experiment [12], 108%. The residual activity in experiment [13] is 108%; in experiment [14], 89%; in experiment [15], 97%; in experiment [16], 98%; in experiment [17] it was 93%; in experiment [18] it was 107%. Moreover, the residual activity in experiment [19] worked out at 94%.
With `Oc1ccc(Nc2nc(-c3ccc(Cl)cc3)cs2)cc1`, the residual activity is 113% in experiment [1]; 105% in [2]; 111% in experiment [3]; 106% in experiment [4]; 123% in experiment [5]; 203% in experiment [6]. Moreover, the residual activity in experiment [7] was 114%; in [8], 107%; in [9] it was 134%; in experiment [10], 101%; in experiment [11], 111%; in [12], 105%. The residual activity in [13] stood at 111%; in [14] it was 116%; in [15], 87%; in [16], 105%; in experiment [17], 100%; in experiment [18] it was 110%. Further, the residual activity in [19] was determined as 100%; in experiment [20], 117%.
As for `O=C1NC(=O)c2cc(Nc3ccc(F)cc3)c(Nc3ccc(F)cc3)cc21`, the residual activity in [1] turned out to be 95%; in experiment [2] it was 72%; in [3] it was 98%; in experiment [4], 89%; in [5], 108%; in experiment [6] it was 76%. In addition, the residual activity was found to be 97% in experiment [7]; 67% in experiment [8]; 96% in experiment [9]; 98% in [10]; 0% in experiment [11]; 102% in [12]. The residual activity amounted to 93% in experiment [13]; 96% in experiment [14]; 95% in [15]; 95% in experiment [16]; 101% in experiment [17]; 97% in experiment [18]. Moreover, the figures for the residual activity in experiment [19] and in experiment [20] were 96% and 118%, respectively.
